Source: PubChem BioAssay (EPA / NIEHS)
Records with an inconclusive call do not appear. Calls of active or inactive are those of the source. The calls were made as follows, unless noted: active = hit-call score of the fitted dose curve at least 0.9, where 1 is the maximum; inconclusive = response in the unintended direction; inactive = score below 0.9.

Key:
[1] = target: Peroxisome proliferator-activated receptor gamma (Homo sapiens) (UniProt P37231); experiment: NVS_NR_hPPARg: NovaScreen (NVS) Nuclear Receptor Binding Assay for human Peroxisome Proliferator-activated Receptor gamma (PPARg) (AID 2283370)
Method in brief: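 Fluorescence polarization measures competitive binding to extracted PPARg in a cell-free format. Reading is taken at 2 h; activity is signal loss relative to DMSO. Screening at 25 uM in duplicate preceded confirmatory dose series.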

[2] = target: Agonist Androgen Response Element (ARE), AR (gene 367) (UniProt P10275); experiment: OT_AR_ARELUC_AG_1440: Odyssey Thera (OT) 24-hour CHO-K1 Luciferase Assay for Agonist Androgen Response Element (ARE) (AID 2283379)
Method in brief: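 Readout: luciferase bioluminescence from CHO-K1 ARE-luc cells, measured 24 h post-dosing; agonism = increased mean luminescence vs DMSO controls, fitted in positive direction.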

[3] = target: Estrogen receptor beta (Homo sapiens) (UniProt Q92731); experiment: OT_ER_ERbERb_1440: Odyssey Thera (OT) 24-hour HEK293T Protein-Complementation Assay for Estrogen Receptor-beta/-beta Homodimer (AID 2283380);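 also: fluorescence gain from ER beta LBD homodimer complementation read by laser scanning cytometry; scored as signal increase over DMSO baseline for both agonists and antagonists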
Method in brief: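 Fluorescence increase, nuclear for agonists or whole-cell for antagonists, relative to DMSO vehicle, quantified by laser scanning cytometer after fixation and Draq5 staining. Readout from 24 h treatment of HEK293T cells carrying complementation-paired ER beta LBD (aa 310-547).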

[4] = target: Estrogen receptor (Homo sapiens) (UniProt P03372); experiment: OT_ERa_GFPERaERE_0480: Odyssey Thera (OT) 8-hour HeLa Transcription Induction Assay for Estrogen Receptor (AID 2283381; active = hit-call score of the fitted dose curve at least 0.9, where 1 is the maximum; inactive = score below 0.9)
Method in brief: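 Fluorescence microscopy with high-content image analysis measures ERE-driven GFP induction in HeLa cells at 8 h post-dose. Increases fitted against DMSO baseline.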

[5] = target: Estrogen receptor (Homo sapiens) (UniProt P03372); experiment: OT_ERa_GFPERaERE_0120: Odyssey Thera (OT) 2-hour HeLa Transcription Induction Assay for Estrogen Receptor (AID 2283382)
Method in brief: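 Fluorescence-microscopy images of the GFP-ERα/ERE reporter, scored by high-content image algorithms, give the readout. HeLa exposure lasted 2 h, and only signal increase over DMSO was fitted.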

[6] = target: Retinoic acid receptor RXR-alpha (Homo sapiens) (UniProt P19793); experiment: OT_NURR1_NURR1RXRa_1440: Odyssey Thera (OT) 24-hour HEK293T Protein Complementation Assay for Nurr1/retinoid X receptor (RXR) (AID 2283386)
Method in brief: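 Gain in fluorescence, fitted relative to DMSO, reflects Nurr1–RXRα association in HEK293T cells after 24 h dosing. Bait and prey are each linked to a reporter-protein fragment that reassembles on interaction.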

[7] = target: Peroxisome proliferator-activated receptor gamma (Homo sapiens) (UniProt P37231); experiment: OT_PPARg_PPARgSRC1_0480: Odyssey Thera (OT) 8-hour Protein-Complementation Assay for Peroxisome Proliferator-activated Receptor Gamma / SRC-1 Co-activator (AID 2283387);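 also: nuclear to cytoplasmic split Venus YFP fluorescence ratio reporting PPARg SRC-1 interaction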
Method in brief: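 Split-YFP (IFP1/IFP2) PPARg/SRC-1 reporter, HEK293T, 37 °C, 5% CO2; 8 h compound; formaldehyde fix + Draq5; high-content imaging, N/C ratio, ≥350 cells/image, positive direction vs DMSO.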

[8] = target: Peroxisome proliferator-activated receptor gamma (Homo sapiens) (UniProt P37231); experiment: OT_PPARg_PPARgSRC1_1440: Odyssey Thera (OT) 24-hour Protein-Complementation Assay for Peroxisome Proliferator-activated Receptor Gamma/ SRC-1 Co-activator (AID 2283388);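 also: nuclear to cytoplasmic ratio of reconstituted Venus YFP fluorescence in fixed imaged cells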
Method in brief: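 Transient HEK293T, YFP fragments 1-158/159-239 (mutant IFP1/IFP2) fused to PPARg/SRC-1; 24 h dosing; fix 4% formaldehyde, Draq5; Opera imaging 488/635 nm; N/C ratio, gain vs DMSO.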

[9] = target: human Dopamine Transporter (DAT), SLC6A3 (gene 6531) (UniProt Q01959); experiment: NVS_TR_hDAT: NovaScreen (NVS) Transporter Assay for human Dopamine Transporter (DAT) (AID 2283374);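 also: activity means loss of bound radioligand signal relative to DMSO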
Method in brief: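 Duplicate single-point screening at 25 uM preceded concentration-series follow-up of actives. Binding was measured by competitive displacement of a radioligand from DAT protein, filter-counted by scintillation 1 h after dosing. Decrease relative to DMSO taken as activity.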

[10] = target: human Norepinephrine Transporter (NET), SLC6A2 (gene 6530) (UniProt P23975); experiment: NVS_TR_hNET: NovaScreen (NVS) Transporter Assay for human Norepinephrine Transporter (NET) (AID 2283377);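 also: cell-free membrane protein extracted from CHO cells expressing human NET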;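 as to AC50: displacement of radioligand from human NET seen as loss of scintillation signal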
Method in brief: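 Single-concentration duplicate screen at 25 uM, then concentration-response for actives; displacement of specific radioligand from human NET in CHO membrane extracts, filter-based scintillation detection at 1 h relative to DMSO.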

[11] = target: mouse Estrogen Receptor alpha (Era), Esr1 (gene 13982) (UniProt P19785); experiment: NVS_NR_mERa: NovaScreen (NVS) Nuclear Receptor Binding Assay for mouse Estrogen Receptor alpha (Era) (AID 2283378);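 also: hit means loss of bound radioligand signal relative to DMSO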
Method in brief: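 Test chemicals competed against a specific radioligand for binding to cell-free mouse Era. Duplicate wells at 25 uM were read 18 hours later by filter-based radiodetection, with loss of signal against DMSO scored as activity.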

[12] = target: Bile acid receptor (Homo sapiens) (UniProt Q96RI1); experiment: OT_FXR_FXRSRC1_1440: Odyssey Thera (OT) 24-hour HEK293T Protein-Complementation Assay for Farnesoid X receptor/SRC-1 Co-activator (AID 2283384)
Method in brief: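 Protein-fragment complementation: FXR and SRC-1 fused to reporter fragments that reassemble on interaction, read by fluorescence intensity. Human HEK293T cells measured 24 h post-dose; positive-direction fit versus DMSO.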

[13] = CEETOX_H295R_11DCORT: CeeTox H295R High-throughput Steroidogenesis Assay for 11-Deoxycortisol (11DCORT) (AID 2283432; active = hit-call score of the fitted dose curve at least 0.9, where 1 is the maximum; inactive = score below 0.9;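 as to AC50: human adrenal H295R cells prestimulated with 10 µM forskolin for 48 h; 11-deoxycortisol secreted into the medium measured by LC-MS/MS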); conditions: actives raise or lower the signal
Method in brief: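 Steroidogenesis in human H295R cells: 48 h chemical exposure after forskolin priming, 11-deoxycortisol measured by LC-MS/MS.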

[14] = target: Retinoic acid receptor RXR-alpha (Homo sapiens) (UniProt P19793); experiment: OT_NURR1_NURR1RXRa_0480: Odyssey Thera (OT) 8-hour HEK293T Protein Complementation Assay for Nurr1/retinoid X receptor (RXR) (AID 2283385)
Method in brief: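 Interaction of Nurr1 with RXRα read as reconstituted reporter fluorescence in a HEK293T fragment-complementation system, 8 h post-treatment; increase over DMSO baseline analysed.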

Chain of Agonist Androgen Response Element (ARE), AR (gene 367) (P10275 whole entry, looked up): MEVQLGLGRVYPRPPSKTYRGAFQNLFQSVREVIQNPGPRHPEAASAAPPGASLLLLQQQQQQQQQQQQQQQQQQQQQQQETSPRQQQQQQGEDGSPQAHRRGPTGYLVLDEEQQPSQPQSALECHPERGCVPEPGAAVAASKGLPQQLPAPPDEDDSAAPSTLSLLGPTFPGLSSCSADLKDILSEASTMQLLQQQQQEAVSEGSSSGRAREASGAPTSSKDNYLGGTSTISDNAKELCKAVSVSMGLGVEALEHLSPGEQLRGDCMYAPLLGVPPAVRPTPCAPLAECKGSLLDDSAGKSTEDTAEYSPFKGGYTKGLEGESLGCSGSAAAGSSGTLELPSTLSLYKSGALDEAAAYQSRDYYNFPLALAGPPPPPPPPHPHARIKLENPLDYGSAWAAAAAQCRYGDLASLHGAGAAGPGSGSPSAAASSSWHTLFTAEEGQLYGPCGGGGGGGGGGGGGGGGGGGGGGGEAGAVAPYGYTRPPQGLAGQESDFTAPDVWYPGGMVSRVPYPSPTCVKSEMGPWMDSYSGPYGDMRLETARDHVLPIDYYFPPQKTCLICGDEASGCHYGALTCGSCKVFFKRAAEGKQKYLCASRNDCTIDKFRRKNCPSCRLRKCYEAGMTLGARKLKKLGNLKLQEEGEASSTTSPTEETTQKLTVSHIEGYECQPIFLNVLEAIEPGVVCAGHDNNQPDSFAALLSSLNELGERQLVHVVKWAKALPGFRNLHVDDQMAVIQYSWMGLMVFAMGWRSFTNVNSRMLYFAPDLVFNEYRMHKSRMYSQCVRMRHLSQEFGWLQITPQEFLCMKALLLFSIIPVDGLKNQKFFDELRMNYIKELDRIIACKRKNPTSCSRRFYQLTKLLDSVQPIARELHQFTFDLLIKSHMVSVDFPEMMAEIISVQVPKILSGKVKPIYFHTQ
Chain of Retinoic acid receptor RXR-alpha (Homo sapiens) (P19793 whole entry, looked up, the tested form may be a part): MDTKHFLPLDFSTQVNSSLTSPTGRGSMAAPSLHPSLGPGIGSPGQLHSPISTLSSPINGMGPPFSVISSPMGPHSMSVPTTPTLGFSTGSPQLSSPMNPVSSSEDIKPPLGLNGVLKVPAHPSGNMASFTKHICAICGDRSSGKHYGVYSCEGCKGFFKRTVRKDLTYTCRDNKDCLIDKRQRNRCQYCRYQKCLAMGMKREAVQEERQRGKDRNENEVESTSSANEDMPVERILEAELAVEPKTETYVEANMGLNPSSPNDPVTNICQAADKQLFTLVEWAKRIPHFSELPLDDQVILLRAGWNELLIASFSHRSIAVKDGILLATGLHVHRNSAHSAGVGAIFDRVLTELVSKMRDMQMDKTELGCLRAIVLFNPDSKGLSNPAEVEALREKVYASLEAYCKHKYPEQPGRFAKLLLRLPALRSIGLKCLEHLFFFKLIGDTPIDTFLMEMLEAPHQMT
Chain of Bile acid receptor (Homo sapiens) (Q96RI1 whole entry, looked up, the tested form may be a part): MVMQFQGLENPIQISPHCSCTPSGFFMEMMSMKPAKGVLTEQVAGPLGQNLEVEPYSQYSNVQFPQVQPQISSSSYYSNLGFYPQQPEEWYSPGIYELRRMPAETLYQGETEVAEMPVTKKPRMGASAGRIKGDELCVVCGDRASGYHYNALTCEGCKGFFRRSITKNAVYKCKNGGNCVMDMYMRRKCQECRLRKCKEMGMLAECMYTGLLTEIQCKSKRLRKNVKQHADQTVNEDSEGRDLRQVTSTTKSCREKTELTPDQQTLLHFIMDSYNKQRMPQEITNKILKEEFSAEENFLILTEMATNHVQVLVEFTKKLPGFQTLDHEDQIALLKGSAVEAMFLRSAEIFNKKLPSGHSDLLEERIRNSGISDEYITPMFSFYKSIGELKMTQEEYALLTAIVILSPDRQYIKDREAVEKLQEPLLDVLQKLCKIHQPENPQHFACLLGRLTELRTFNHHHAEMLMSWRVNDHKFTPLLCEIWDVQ
Chain of Estrogen receptor beta (Homo sapiens) (Q92731 whole entry, looked up, the tested form may be a part): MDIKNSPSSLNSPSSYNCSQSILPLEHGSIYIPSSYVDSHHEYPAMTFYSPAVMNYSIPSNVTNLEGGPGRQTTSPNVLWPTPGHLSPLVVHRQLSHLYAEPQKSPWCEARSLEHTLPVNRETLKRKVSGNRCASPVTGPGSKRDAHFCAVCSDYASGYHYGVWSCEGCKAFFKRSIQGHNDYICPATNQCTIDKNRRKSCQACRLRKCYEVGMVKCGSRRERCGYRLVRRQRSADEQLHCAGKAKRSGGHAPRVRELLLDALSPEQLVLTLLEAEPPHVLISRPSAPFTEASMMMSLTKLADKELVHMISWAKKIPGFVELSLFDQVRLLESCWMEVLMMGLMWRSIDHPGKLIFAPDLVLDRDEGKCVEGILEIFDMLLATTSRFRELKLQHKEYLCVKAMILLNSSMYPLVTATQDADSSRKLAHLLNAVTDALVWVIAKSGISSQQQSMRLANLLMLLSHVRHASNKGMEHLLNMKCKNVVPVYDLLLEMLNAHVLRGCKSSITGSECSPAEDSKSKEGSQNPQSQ
Chain of Peroxisome proliferator-activated receptor gamma (Homo sapiens) (P37231 whole entry, looked up, the tested form may be a part): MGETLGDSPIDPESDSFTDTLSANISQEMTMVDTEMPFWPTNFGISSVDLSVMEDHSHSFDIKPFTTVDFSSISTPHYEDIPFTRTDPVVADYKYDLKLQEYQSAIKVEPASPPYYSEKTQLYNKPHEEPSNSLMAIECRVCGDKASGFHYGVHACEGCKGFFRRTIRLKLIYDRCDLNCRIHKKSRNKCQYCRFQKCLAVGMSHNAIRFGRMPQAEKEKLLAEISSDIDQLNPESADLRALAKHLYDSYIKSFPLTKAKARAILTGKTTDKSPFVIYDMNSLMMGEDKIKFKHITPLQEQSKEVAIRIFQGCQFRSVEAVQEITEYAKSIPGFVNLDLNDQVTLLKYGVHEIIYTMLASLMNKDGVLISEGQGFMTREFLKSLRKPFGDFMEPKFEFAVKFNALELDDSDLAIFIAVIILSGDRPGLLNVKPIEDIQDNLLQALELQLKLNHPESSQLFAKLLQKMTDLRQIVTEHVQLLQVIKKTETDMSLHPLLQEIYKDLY
Chain of human Norepinephrine Transporter (NET), SLC6A2 (gene 6530) (P23975 whole entry, looked up): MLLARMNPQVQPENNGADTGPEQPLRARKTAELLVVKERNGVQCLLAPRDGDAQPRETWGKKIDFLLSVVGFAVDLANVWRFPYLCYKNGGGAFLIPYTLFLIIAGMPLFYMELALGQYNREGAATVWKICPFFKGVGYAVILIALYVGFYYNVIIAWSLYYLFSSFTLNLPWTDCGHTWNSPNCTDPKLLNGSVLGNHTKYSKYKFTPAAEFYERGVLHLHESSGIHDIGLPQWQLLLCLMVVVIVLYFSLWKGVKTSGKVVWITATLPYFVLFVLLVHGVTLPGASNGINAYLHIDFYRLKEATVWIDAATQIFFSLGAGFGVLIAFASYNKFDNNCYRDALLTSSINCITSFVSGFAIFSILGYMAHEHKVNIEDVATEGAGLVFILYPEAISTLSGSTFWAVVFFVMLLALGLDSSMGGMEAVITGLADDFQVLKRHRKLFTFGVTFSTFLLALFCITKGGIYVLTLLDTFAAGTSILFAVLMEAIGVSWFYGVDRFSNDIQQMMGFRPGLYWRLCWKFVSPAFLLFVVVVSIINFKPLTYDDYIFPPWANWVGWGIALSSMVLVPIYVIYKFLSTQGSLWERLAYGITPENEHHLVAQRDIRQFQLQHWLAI
Chain of mouse Estrogen Receptor alpha (Era), Esr1 (gene 13982) (P19785 whole entry, looked up): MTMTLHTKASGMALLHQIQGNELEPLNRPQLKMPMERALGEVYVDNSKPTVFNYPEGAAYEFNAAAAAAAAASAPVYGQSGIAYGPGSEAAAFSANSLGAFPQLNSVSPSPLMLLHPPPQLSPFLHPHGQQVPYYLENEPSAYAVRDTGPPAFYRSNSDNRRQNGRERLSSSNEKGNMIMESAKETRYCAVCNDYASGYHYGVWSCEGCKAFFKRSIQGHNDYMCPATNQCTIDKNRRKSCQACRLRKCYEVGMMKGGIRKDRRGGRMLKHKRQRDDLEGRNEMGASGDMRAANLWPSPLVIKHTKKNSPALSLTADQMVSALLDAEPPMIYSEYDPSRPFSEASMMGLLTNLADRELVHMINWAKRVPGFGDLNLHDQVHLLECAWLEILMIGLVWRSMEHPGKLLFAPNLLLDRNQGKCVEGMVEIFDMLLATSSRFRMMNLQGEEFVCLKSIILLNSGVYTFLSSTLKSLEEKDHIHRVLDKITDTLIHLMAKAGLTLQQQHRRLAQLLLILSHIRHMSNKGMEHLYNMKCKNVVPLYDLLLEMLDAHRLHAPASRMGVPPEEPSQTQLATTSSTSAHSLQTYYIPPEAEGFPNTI
Chain of Estrogen receptor (Homo sapiens) (P03372 whole entry, looked up): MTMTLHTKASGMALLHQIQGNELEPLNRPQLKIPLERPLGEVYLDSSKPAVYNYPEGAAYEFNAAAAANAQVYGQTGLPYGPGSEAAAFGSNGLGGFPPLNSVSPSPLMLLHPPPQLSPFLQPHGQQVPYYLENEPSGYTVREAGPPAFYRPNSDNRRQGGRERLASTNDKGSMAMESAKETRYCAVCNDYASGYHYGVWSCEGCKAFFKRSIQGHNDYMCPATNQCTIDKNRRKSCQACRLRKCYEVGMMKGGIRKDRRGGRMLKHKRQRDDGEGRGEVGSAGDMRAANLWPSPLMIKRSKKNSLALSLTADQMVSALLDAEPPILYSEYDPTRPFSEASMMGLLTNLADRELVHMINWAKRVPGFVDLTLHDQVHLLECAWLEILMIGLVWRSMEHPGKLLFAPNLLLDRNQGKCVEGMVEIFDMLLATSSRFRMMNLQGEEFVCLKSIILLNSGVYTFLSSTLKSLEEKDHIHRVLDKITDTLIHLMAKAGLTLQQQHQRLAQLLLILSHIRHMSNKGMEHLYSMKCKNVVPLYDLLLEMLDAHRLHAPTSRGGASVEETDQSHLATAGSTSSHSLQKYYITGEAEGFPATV

SMILES: COc1cc(OC)c2ccc(=O)oc2c1
- outcome [1]: inactive
- outcome [2]: inactive
- outcome [3]: inactive
- outcome [4]: inactive
- outcome [5]: inactive
- outcome [6]: inactive
- outcome [7]: inactive
- outcome [8]: inactive

SMILES: CCOC(=O)C=Cc1ccccc1
- outcome [9]: inactive
- AC50 [10]: 25 µM (active)

SMILES: CC(=O)CC(=O)N(C)C
- outcome [11]: inactive
- outcome [3]: inactive
- outcome [4]: inactive
- outcome [5]: inactive
- outcome [12]: inactive
- outcome [6]: inactive

SMILES: O=C1OC2(c3ccc(O)cc3Oc3cc(O)ccc32)c2ccccc21
- outcome [10]: inactive
- AC50 [11]: 25 µM (active)
- outcome [3]: inactive
- outcome [4]: inactive
- outcome [5]: inactive
- AC50 [12]: 11.4 µM (active)
- outcome [7]: inactive
- outcome [8]: inactive

SMILES: Cc1cc(O)c(C)c(C)c1O
- outcome [10]: inactive

SMILES: CCCCCCCCCCO[C@@H]1O[C@H](CO)[C@@H](O)[C@H](O)[C@H]1O
- outcome [1]: inactive
- outcome [3]: inactive
- outcome [4]: inactive
- outcome [5]: inactive
- outcome [6]: inactive
- outcome [8]: inactive

SMILES: COc1ccc2[nH]cc(CCNC(C)=O)c2c1
- outcome [3]: inactive
- outcome [4]: inactive
- outcome [5]: inactive
- outcome [12]: inactive
- outcome [6]: inactive
- outcome [7]: inactive
- outcome [8]: inactive
- AC50 [13]: 44.5 µM (active)

SMILES: CCc1cccc(O)c1
- outcome [11]: inactive
- outcome [3]: inactive
- outcome [4]: inactive
- outcome [5]: inactive
- outcome [12]: inactive
- outcome [6]: inactive
- outcome [7]: inactive
- outcome [8]: inactive

SMILES: CC(=O)C1=C(C)[C@@H]2C[C@@]3(C1)[C@H](C)CC[C@H]3C2(C)C
- AC50 [3]: 12.7 µM (active)
- outcome [4]: inactive
- outcome [5]: inactive
- outcome [12]: inactive
- AC50 [14]: 72.4 µM (active)
- AC50 [6]: 90 µM (active)
- outcome [7]: inactive
- outcome [8]: inactive

SMILES: CC(C)(C)c1cccc(O)c1
- outcome [2]: inactive
- outcome [4]: inactive
- outcome [5]: inactive
- outcome [14]: inactive
- outcome [6]: inactive
- outcome [7]: inactive
- outcome [8]: inactive
- outcome [13]: inactive

SMILES: CCCc1ccc(N)cc1
- outcome [3]: inactive
- outcome [4]: inactive
- outcome [5]: inactive
- outcome [6]: inactive
- outcome [7]: inactive
- outcome [8]: inactive

SMILES: C=CCCCCCCCCC(=O)OCC
- outcome [3]: inactive
- outcome [4]: inactive
- outcome [5]: inactive
- outcome [14]: inactive
- outcome [6]: inactive
- outcome [7]: inactive
- outcome [8]: inactive

SMILES: c1ccc(Cc2ccccc2)cc1
- outcome [3]: inactive
- outcome [4]: inactive
- AC50 [5]: 7.03 µM (active)
- outcome [12]: inactive
- outcome [8]: inactive

SMILES: CC1COC(=O)O1 (configuration not stated)
- outcome [2]: inactive
- outcome [3]: inactive
- outcome [4]: inactive
- outcome [5]: inactive
- outcome [12]: inactive
- outcome [14]: inactive
- outcome [6]: inactive
- outcome [7]: inactive
- outcome [8]: inactive

SMILES: [Na+]
- outcome [3]: inactive
- outcome [4]: inactive
- outcome [5]: inactive
- outcome [6]: inactive
- outcome [7]: inactive
- outcome [8]: inactive

SMILES: CCCc1ccc(O)cc1
- AC50 [3]: 46.5 µM (active)
- outcome [4]: inactive
- outcome [5]: inactive
- outcome [12]: inactive
- outcome [14]: inactive
- outcome [6]: inactive
- outcome [7]: inactive
- outcome [8]: inactive
- outcome [13]: inactive

SMILES: O=S(=O)(O)c1cc(S(=O)(=O)O)c2c(N=Nc3ccccc3)c(O)ccc2c1
- outcome [3]: inactive
- outcome [4]: inactive
- outcome [5]: inactive

SMILES: CC(CCO)CC(C)(C)C (configuration not stated)
- outcome [2]: inactive
- AC50 [3]: 39 µM (active)
- outcome [4]: inactive
- outcome [5]: inactive
- outcome [7]: inactive
- outcome [8]: inactive

SMILES: CCCCCCCCCOS(=O)(=O)O
- AC50 [11]: 12.7 µM (active)
- outcome [4]: inactive
- outcome [5]: inactive
- outcome [7]: inactive
- outcome [8]: inactive

SMILES: CCCCCCCCCO
- outcome [3]: inactive
- outcome [4]: inactive
- outcome [5]: inactive
- outcome [14]: inactive
- outcome [6]: inactive
- outcome [7]: inactive
- outcome [8]: inactive

SMILES: COC(=O)c1cccc(C(=O)OC)c1
- AC50 [2]: 1.63 µM (active)
- outcome [3]: inactive
- outcome [4]: inactive
- outcome [5]: inactive
- outcome [6]: inactive
- outcome [7]: inactive
- outcome [8]: inactive

SMILES: CCC(=O)OC(C)(C)C1CC=C(C)CC1 (configuration not stated)
- outcome [3]: inactive
- outcome [4]: inactive
- outcome [5]: inactive
- outcome [12]: inactive
- outcome [6]: inactive
- outcome [7]: inactive
- outcome [8]: inactive

SMILES: OCC=Cc1ccccc1
- outcome [3]: inactive
- outcome [4]: inactive
- outcome [5]: inactive
- outcome [6]: inactive
- outcome [7]: inactive
- outcome [8]: inactive

SMILES: CCCCN(CCCC)CCCCCCN(CCCC)CCCC
- outcome [3]: inactive
- outcome [4]: inactive
- outcome [5]: inactive
- outcome [14]: inactive
- outcome [6]: inactive
- outcome [7]: inactive
- outcome [8]: inactive

SMILES: COC(=O)C(C)Oc1ccc(Oc2ncc(C(F)(F)F)cc2Cl)cc1 (configuration not stated)
- AC50 [11]: 0.164 µM (active)
- outcome [3]: inactive
- outcome [4]: inactive
- outcome [5]: inactive
- outcome [14]: inactive
- outcome [6]: inactive
- outcome [7]: inactive
- outcome [8]: inactive

SMILES: Cc1cccc(O)c1
- outcome [11]: inactive
- outcome [3]: inactive
- outcome [4]: inactive
- outcome [5]: inactive
- outcome [14]: inactive
- outcome [7]: inactive
- outcome [8]: inactive

SMILES: CCC(C)C1CCCCC1=O (configuration not stated)
- outcome [3]: inactive
- outcome [4]: inactive
- outcome [5]: inactive
- outcome [14]: inactive
- outcome [6]: inactive
- outcome [7]: inactive
- outcome [8]: inactive

SMILES: CCCCCCCCOC(=O)c1ccc(O)cc1
- AC50 [11]: 1.72 µM (active)
- AC50 [3]: 5.35 µM (active)
- AC50 [4]: 3.7 µM (active)
- AC50 [5]: 3.43 µM (active)
- AC50 [6]: 92.8 µM (active)

SMILES: OC[C@H]1O[C@@H](O[C@H]2[C@H](O)[C@@H](O)[C@H](O)O[C@@H]2CO)[C@H](O)[C@@H](O)[C@H]1O
- outcome [2]: inactive
- outcome [3]: inactive
- outcome [4]: inactive
- outcome [5]: inactive
- outcome [12]: inactive
- outcome [7]: inactive
- outcome [8]: inactive
